Measured values reported in PubChem BioAssay (NCATS).
Records with an inconclusive call do not appear. Unmarked numbers belong to inactive results. Calls of active or inactive are those of the source. Calls follow the shape of the dose curve; as a rule, active = well fitted curve in the direction sought with a large enough effect; inconclusive = small, poorly fitted or top-dose-only effect, or another doubt; inactive = no such curve, though single readings can be large; an effect the other way counts as inactive or inconclusive.

System: not listed separately
Assay: qHTS of Trypanosoma Brucei Inhibitors: LOPAC Validation (AID 624147); also: potency is read from the fitted curve at half-maximal effect; as to activity change, negative = inhibition: 0% is about no effect
Details: purified enzyme assay, luminescence, 45 min; series mostly up to 57.5 µM; activity change, negative = inhibition: at the top concentration
Outline: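 Screened from lowest to highest concentration, compounds were pinned into TbPYK/substrate mixtures, and ADP (130 uM final) was added. Plates sat at room temperature for 45 min prior to Kinase-Glo Plus detection by luminescence.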

Compound | activity change, negative = inhibition [%] | Potency
CC1CN(S(=O)(=O)c2cccc3cnccc23)CCN1 (centres undefined) | -11.3 | –
Cn1ncc(S(=O)(=O)Cc2ccccc2)c(Br)c1=O | -12.8 | –
O=C(O)CC[C@@H](C(=O)O)N1C(=O)c2ccccc2C1=O | -18 | –
O=C(O)[C@@H]1C[C@H](C(=O)O)N1 | -2.43 | –
O=C(/C=C/c1ccc(O)c(O)c1)OCCc1ccccc1 | -15.1 | –
NC(=O)C(=O)O | 5.9 | –
N#C/C(=C\c1c[nH]c2ccccc12)C(=O)c1ccc(O)c(O)c1 | -15.6 | –
C#CCN1C(C)=C(C(=O)OC)C(c2cccc([N+](=O)[O-])c2)C(C(=O)OCC)=C1C (centres undefined) | -9.17 | –
CCCCCC(O)c1cccc(OCc2ccc3ccccc3n2)c1 (centres undefined) | -8.54 | –
CNc1ncnc2c1ncn2[C@@H]1O[C@H](CO)[C@@H](O)[C@H]1O | -12.4 | –
COC1=C(OC)C(=O)c2ccccc2C1=O | -8.69 | –
CCCCCCCCCCCCCCCCCCNC(=O)OCC(COP(=O)([O-])OCC[n+]1ccsc1)OC (centres undefined) | -3.91 | –
CC(COc1ccc(/C=C/c2ccccc2)cc1)[N+](C)(C)C (centres undefined) | -23 | –
CN=c1nc(-c2ccccc2)n(-c2ccccc2)s1 | – | 8.49 µM (active)
Cc1nc2sccn2c(=O)c1CCN1CCC(=C(c2ccccc2)c2ccc(F)cc2)CC1 | -7.5 | –
O=C(O)c1cc(=O)c2c(Cl)cc(Cl)cc2[nH]1 | -9.15 | –
O=C(c1ccc(OCCCc2cnc[nH]2)cc1)C1CC1 | 3.64 | –
Cn1cc(C2=C(c3ccc(Cl)cc3Cl)C(=O)NC2=O)c2ccccc21 | -6.35 | –
Oc1cc(O)cc(/C=C/c2ccc(O)c(O)c2)c1 | – | 13.5 µM (active)

Compound | activity change, negative = inhibition [%] | Potency
NCCNC(=O)c1ncsc1-c1cccc(F)c1 | -16.5 | –
CCCN(CC1CC1)c1nc(C)nc(Nc2c(Cl)cc(Cl)cc2Cl)c1Cl | 6.85 | –
Fc1cccc(/C=N/N=C/c2cccc(F)c2)c1 | -6.28 | –
O=c1[nH]c2cc([N+](=O)[O-])c([N+](=O)[O-])cc2[nH]c1=O | -5.87 | –
OC[C@H]1O[C@@H](n2cnc3c(NC4CCCCC4)ncnc32)[C@H](O)[C@@H]1O | -0.941 | –
COC(=O)c1c(C)[nH]c(C)c1C(=O)c1ccccc1Cc1ccccc1 | -2.71 | –
CCCCCCCCc1ccc(-c2ccc(C(=O)O)cc2)cc1 | -11.6 | –
Nc1ncnc2c1c(I)cn2[C@@H]1C[C@H](N)[C@@H](O)[C@H]1O | -13.7 | –
Oc1ccccc1O | -12.1 | –
CSc1ccccc1N1CCN(CCCCCC(=O)NC2CCCc3ccccc32)CC1 (centres undefined) | -5.56 | –
CCCCCCCCCCCCCCCCCC(=O)OC(CC(=O)O)C[N+](C)(C)C (centres undefined) | -6.01 | –
O=C(O)CCCC[C@@H]1CCSS1 | -11.1 | –
Cc1cc(NC2CCCCC2)nc(-n2nc(C)cc2C)n1 | -3.37 | –
CO/S(=N\S(=O)(=O)c1ccc(Cl)cc1)c1ccc([N+](=O)[O-])cc1 (centres undefined) | -15.6 | –
CC(C)NC[C@H](O)COc1cccc2[nH]ccc12 | -9 | –
Nc1ncnc2c1ncn2[C@@H]1O[C@H](COP(=O)(O)CP(=O)(O)OP(=O)(O)O)[C@@H](O)[C@H]1O | -13.5 | –
CN(C)CCCO[C@@H]1[C@H]2OC(C)(C)O[C@H]2O[C@@H]1[C@H](O)CO | -3.11 | –
CN1CCC[C@H]1c1cccnc1 | -7.3 | –

Target: Glucagon-like peptide 1 receptor (Homo sapiens) (UniProt P43220)
Sequence (P43220 whole entry, looked up): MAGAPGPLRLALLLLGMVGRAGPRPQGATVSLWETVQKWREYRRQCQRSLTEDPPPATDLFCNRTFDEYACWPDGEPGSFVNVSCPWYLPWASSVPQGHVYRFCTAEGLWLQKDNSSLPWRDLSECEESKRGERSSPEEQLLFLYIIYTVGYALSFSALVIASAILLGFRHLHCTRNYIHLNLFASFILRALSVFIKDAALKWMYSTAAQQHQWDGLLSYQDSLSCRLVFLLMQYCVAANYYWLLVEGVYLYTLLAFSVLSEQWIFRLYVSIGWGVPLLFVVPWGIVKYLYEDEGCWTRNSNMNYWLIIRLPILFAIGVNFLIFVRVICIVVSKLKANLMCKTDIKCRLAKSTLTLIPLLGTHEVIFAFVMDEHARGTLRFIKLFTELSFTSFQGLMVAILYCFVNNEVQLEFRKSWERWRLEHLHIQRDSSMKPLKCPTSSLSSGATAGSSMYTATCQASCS
Assay: qHTS of GLP-1 Receptor Agonists: LOPAC Validation (AID 624148);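 also: 0% is about no effect; higher luminescence signal means agonism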
Details: GLP-1R agonist cell assay; series mostly up to 46.1 µM; activation: at the top concentration
Outline: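 HEK293 cells stably co-expressing GLP-1R and a cAMP-responsive luciferase reporter, plated 12 hours before compound, then incubated 4-6 hr at 37 deg C. Luminescence read 12 min after detection reagent.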

Compound | activation [%]
CC1CN(S(=O)(=O)c2cccc3cnccc23)CCN1 (centres undefined) | -1.9
Cn1ncc(S(=O)(=O)Cc2ccccc2)c(Br)c1=O | 0.838
O=C(O)CC[C@@H](C(=O)O)N1C(=O)c2ccccc2C1=O | 7.67
O=C(O)[C@@H]1C[C@H](C(=O)O)N1 | 1.12
O=C(/C=C/c1ccc(O)c(O)c1)OCCc1ccccc1 | 1.46
NC(=O)C(=O)O | -1.53
N#C/C(=C\c1c[nH]c2ccccc12)C(=O)c1ccc(O)c(O)c1 | 8.7
C#CCN1C(C)=C(C(=O)OC)C(c2cccc([N+](=O)[O-])c2)C(C(=O)OCC)=C1C (centres undefined) | 4.99
CCCCCC(O)c1cccc(OCc2ccc3ccccc3n2)c1 (centres undefined) | 16.3
CNc1ncnc2c1ncn2[C@@H]1O[C@H](CO)[C@@H](O)[C@H]1O | 26
COC1=C(OC)C(=O)c2ccccc2C1=O | -0.535
CCCCCCCCCCCCCCCCCCNC(=O)OCC(COP(=O)([O-])OCC[n+]1ccsc1)OC (centres undefined) | 0.885
CC(COc1ccc(/C=C/c2ccccc2)cc1)[N+](C)(C)C (centres undefined) | -1.14
CN=c1nc(-c2ccccc2)n(-c2ccccc2)s1 | -1.11
Cc1nc2sccn2c(=O)c1CCN1CCC(=C(c2ccccc2)c2ccc(F)cc2)CC1 | -1.8
O=C(O)c1cc(=O)c2c(Cl)cc(Cl)cc2[nH]1 | -2.06
O=C(c1ccc(OCCCc2cnc[nH]2)cc1)C1CC1 | -0.771
Cn1cc(C2=C(c3ccc(Cl)cc3Cl)C(=O)NC2=O)c2ccccc21 | -0.877
Oc1cc(O)cc(/C=C/c2ccc(O)c(O)c2)c1 | 1.69

Compound | activation [%]
NCCNC(=O)c1ncsc1-c1cccc(F)c1 | -1.57
CCCN(CC1CC1)c1nc(C)nc(Nc2c(Cl)cc(Cl)cc2Cl)c1Cl | -1.87
Fc1cccc(/C=N/N=C/c2cccc(F)c2)c1 | -1.3
O=c1[nH]c2cc([N+](=O)[O-])c([N+](=O)[O-])cc2[nH]c1=O | -1.31
OC[C@H]1O[C@@H](n2cnc3c(NC4CCCCC4)ncnc32)[C@H](O)[C@@H]1O | 18.6
COC(=O)c1c(C)[nH]c(C)c1C(=O)c1ccccc1Cc1ccccc1 | 6.46
CCCCCCCCc1ccc(-c2ccc(C(=O)O)cc2)cc1 | -1.59
Nc1ncnc2c1c(I)cn2[C@@H]1C[C@H](N)[C@@H](O)[C@H]1O | -1.13
Oc1ccccc1O | -1.87
CSc1ccccc1N1CCN(CCCCCC(=O)NC2CCCc3ccccc32)CC1 (centres undefined) | 1.54
CCCCCCCCCCCCCCCCCC(=O)OC(CC(=O)O)C[N+](C)(C)C (centres undefined) | -3.41
O=C(O)CCCC[C@@H]1CCSS1 | -1.52
Cc1cc(NC2CCCCC2)nc(-n2nc(C)cc2C)n1 | 5.59
CO/S(=N\S(=O)(=O)c1ccc(Cl)cc1)c1ccc([N+](=O)[O-])cc1 (centres undefined) | -1.4
CC(C)NC[C@H](O)COc1cccc2[nH]ccc12 | 2.08
Nc1ncnc2c1ncn2[C@@H]1O[C@H](COP(=O)(O)CP(=O)(O)OP(=O)(O)O)[C@@H](O)[C@H]1O | -0.956
CN(C)CCCO[C@@H]1[C@H]2OC(C)(C)O[C@H]2O[C@@H]1[C@H](O)CO | -0.453
CN1CCC[C@H]1c1cccnc1 | -1.7
